# Screening data deposited in PubChem by Broad Institute.
# Vif imaging – HIV Vif self-association inhibitors, primary screen, imaging, HEK293T, single point. inhibition, % at 7.49 µM. actives 0.35% (n = 340,000). HEK293T cells, Vif self-association by quenched fluorescence, 24 h; in the data active = inhibition above about 50%, passing the limit was not always enough; inconclusive = no clear call, values can overlap the other calls; inactive = below about 31%
# N-glyco inh – increase of ERlucT glycosylation luciferase signal, primary screen, N-linked glycosylation inhibitor project, D54 ERlucT cells, luminescence, set 2. D54 ERlucT glycosylation luciferase reporter, 24 h; percent of 100 nM tunicamycin response. reporter increase, % at 12.5 µM. actives 0.23% (n = 360,000). AID 588692, 2011;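 active = mean luciferase reporter signal, scaled so untreated is 0 and the glycosylation-blocking control 100, at or above a set limit in every replicate; inconclusive = mean reaches the limit but not every replicate does; inactive = mean below the limit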;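 also: luciferase carries N-glycosylation sites so blocking glycosylation raises the light; 0% = median of neutral control wells and 100% = median of 100 nM tunicamycin wells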
# PfHsp90 set2 – growth inhibition of PfHsp90-expressing yeast, primary screen, antimalarial PfHsp90 inhibitor project, S. cerevisiae, BacTiter-Glo luminescence, single point, set 2; BacTiter-Glo ATP, 48 h; yeast lacking PDR1 and PDR3 efflux regulators; inhibition, % at 9.4 µM; actives 0.32% (n = 310,000); AID 504621, 2011;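 active = every replicate shows inhibition above about 80%, whatever the replicate mean, limit read from the data; inconclusive = mean inhibition reaches the set limit but some replicate falls short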;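 also: 0% = DMSO neutral controls and 100% = 20 µM radicicol positive controls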
# esBAF inh – Bmi1 luciferase reporter increase in mESCs, primary screen, esBAF inhibitor project, mouse ES cells, Bmi1 luciferase knock-in, single point; 24 h; 100% = twice the neutral-well signal; reporter increase, % at 12.5 µM; actives 2% (n = 350,000); AID 602393, 2012; in the data active = activation above about 40%; inconclusive = no clear call, values can overlap the other calls;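 also: 0% = median of the plate's neutral control wells and 100% = double that signal; a rise in the Bmi1 reporter signal indicates esBAF inhibition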
# MITF act – activators of MITF-driven TRPM1 promoter reporter, primary screen, cell-based, SK-MEL-5, luciferase, single point | SK-MEL-5 TRPM1-promoter luciferase, 24 h; % of positive control, neutral wells = 0 | activation, % at 12.5 µM | actives 0.75% (n = 300,000);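 active = mean activation of at least 80% with every replicate also reaching 80%; inconclusive = mean reaches 80% but some replicate falls short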;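 also: 0% = neutral control wells and 100% = parthenolide positive control wells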
# Wnt act – Wnt/beta-catenin pathway activators, primary screen, cell-based, plate reader, single point. activation, % at 9.35 µM. actives 1.2% (n = 300,000). Wnt/beta-catenin reporter cell assay, activator; in the data active = activation above about 30%, passing the limit was not always enough; inconclusive = no clear call, values can overlap the other calls;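 also: 0% = neutral control wells and 100% = positive control wells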
# * marks the source's active call; other numbers are inactive results; ? = inconclusive; . = no result given. Compounds with a hit are over-represented: about 3% of the library has one in this group of screens.
SMILES,Vif imaging,N-glyco inh,PfHsp90 set2,esBAF inh,MITF act,Wnt act
Cc1ccccc1S(=O)(=O)NCC[C@H]1CC[C@@H](NC(=O)C2CCCC2)[C@@H](CO)O1,.,.,.,3,.,.
O=C(/C=C/c1cccs1)Nc1ccc([N+](=O)[O-])cc1,2,3,-9,.,68,31*
Cn1c(CNc2ccccc2O)nc2ccccc21,-4,6,-10,48*,-6,-9
C=CCNc1ncnc2c1ncn2C1OC(CO)C(O)C1O (stereo not given),60*,4,-6,0,-7,.
N#Cc1c(-c2cccs2)cc(-c2cccs2)[nH]c1=O,51*,1,-4,.,.,5
Cc1cc(C)n(-c2nnc(NC(C)(C)C)nn2)n1,10,-1,11,.,?,.
C[C@@H]1CN([C@@H](C)CO)C(=O)CCCn2cc(nn2)CO[C@@H]1CN(C)Cc1cccnc1,.,.,.,-4,.,.
CNc1ccc(Cl)nn1,-3,2,-5,1,-3,-1
CC1=C(C)/C(=N\OS(=O)(=O)c2ccc(C)cc2)C=CC1=O,22,-10,110*,.,-41,.
CN(Cc1cn(C)nc1-c1ccccc1F)Cc1nccn1C,-4,2,-25,-1,1,-1
CCOc1ccc([C@@H]2CC=C(C(=O)O)[C@H](c3cccc(Cl)c3)N2S(=O)(=O)c2ccc(C)cc2)cc1,-6,1,-19,2,1,-1
Cc1ccc(C(=O)NC2CCCCC2)cc1,-6,-2,32,12,88*,17
CC1=C/C(=N\OS(=O)(=O)c2ccccc2)C(C)=CC1=O,-33,9,105*,.,-34,.
COc1ccccc1C(=O)NC(=O)Nc1cccc(Cl)c1,7,-10,17,-2,46,43*
O=C(NCc1ccccn1)Nc1ccc2c(c1)OCO2,2,1,-4,51*,18,17
Cc1ncc(S(=O)(=O)c2ccccc2)c(-c2ccc(Cl)cc2Cl)n1,4,-1,4,-15,10,.
Cc1ccc(SCc2ccc(C(=O)Nc3nccs3)o2)cc1,.,.,-13,.,28,7
CCc1ccc(C(O)c2ncc(-c3cccc(F)c3)[nH]2)cc1 (stereo not given),-12,-1,.,87*,.,-2
Cc1nn(-c2ccc(N3CCCCC3)nn2)c(C)c1CCC(=O)Nc1ccc(F)c(F)c1,-4,0,9,55*,60,14
COc1ccc(-c2nc3c(c4nnc(SC(C)C(=O)Nc5ccc(C)cc5)n24)COC(C)(C)C3)cc1 (stereo not given),-18,-2,-21,3,-2,.
Cc1sc2ncnc(Nc3ccc(O)cc3)c2c1C,7,-2,-10,3,4,38*
CCOC(=O)c1cnc(SCC(C)C)nc1N,-1,-4,3,52*,109*,70*
COc1ccc(-c2nc(-c3ccncc3)no2)cc1OC,?,1,9,63*,.,.
CC(C)NC(=O)N(C)C[C@H]1Oc2c(NS(=O)(=O)c3ccc(F)cc3)cccc2C(=O)N([C@H](C)CO)C[C@@H]1C,-2,1,-19,1,-4,1
Cc1ccc(CN=c2c([N+](=O)[O-])nn(-c3cccc(C)c3)n2O)cc1,0,2,-9,14,4,12
SMILES,Vif imaging,N-glyco inh,PfHsp90 set2,esBAF inh,MITF act,Wnt act
Cc1c(Cl)sn(-c2ccc(Cl)cc2)c1=O,25,-9,111*,-8,-97,-10
Cc1cccc(C(=O)NCCC(=O)NCc2ccccc2Cl)c1,54*,0,3,6,12,-1
COc1ccc(CN2C3CCC2CC(NC(=O)c2cc(OC)c(OC)c(OC)c2)C3)cc1 (stereo not given),63*,-1,7,-9,-9,0
O=C(Nc1ccc2c(c1)OCCO2)c1cc2sccc2n1Cc1ccccc1,-13,-12,-93,49*,14,1
Cc1ccc(-c2nc3ccccc3[nH]2)cc1NC(=S)NC(=O)c1ccccc1Br,-20,1,-4,58*,14,0
O=C(Nc1nc2c(F)cccc2s1)c1ccco1,-11,-7,17,31,59,43*
O=C(c1cc(N2C(=O)C3C4CCC(C4)C3C2=O)ccc1Cl)N1CCN(c2ccccc2)CC1 (stereo not given),-1,-1,-2,.,0,-8
O=C(O)CSc1nc2ccccc2nc1Cc1ccccc1F,-10,3,2,.,1,2
Cc1ccc(/C(C#N)=C\c2ccc(N3CCOCC3)o2)cc1,3,?,-30,17,46,-11
COc1c(/C=N/NC(=O)[C@H]2C[C@@H]2c2ccccc2)c(CCN(C)C(C)=O)cc2c1OCO2,-10,0,7,-6,-6,-3
N#CC1(c2ccc(NC(=O)c3ccccc3)cc2)CCCC1,4,-7,-78,19,40,.
NC(=O)CC(NC(=O)Cc1ccc(Br)cc1)c1ccc(NC2CCC2)c([N+](=O)[O-])c1 (stereo not given),7,39*,.,-6,25,-6
CCOC(=O)[C@H]1[C@H]2COc3ccc(Br)cc3[C@@H]2N2C(=O)c3cc(Br)ccc3NC(=O)[C@@]12C,-4,2,-11,-2,-2,-4
CC1CCC(NC(=O)CCC(=O)N2CC(C)Oc3ccccc32)CC1 (stereo not given),13,-1,-5,55*,62,11
CCN(Cc1ccccc1)C(=O)COc1ccccc1,-3,3,4,-3,12,0
COc1ccc2cc(C(=O)NCc3ccco3)c(=Nc3ccc(C(=O)O)cc3)oc2c1,.,0,-16,-7,-7,42*
CCOc1ccc(NC(=O)C(C)Sc2nnc(C)n2C)cc1 (stereo not given),-7,2,-6,5,-5,-4
Cn1nc(C(F)(F)F)c(/C=N/OC(=O)c2ccccc2Cl)c1SCc1ccc(Cl)cc1,2,61*,14,-25,.,.
CC1=NN(c2nc3ccccc3[nH]2)C(=O)/C1=C/N(C)C,-4,-8,81*,.,29,.
Clc1cccc(Cl)c1CSc1cc2c(nn1)-c1ccccc1CC2,-4,1,6,17,59,30
COCCNC(=O)C(=O)NNS(=O)(=O)c1ccc(Cl)cc1,3,1,-20,-7,5,-1
Cc1[nH]c(=O)[nH]c(=O)c1S(=O)(=O)N1CCCC(C(=O)NCc2ccco2)C1 (stereo not given),0,3,-29,1,-1,.
CN(C)c1ccc(C(=O)OCC(=O)c2ccc[nH]2)cc1,-7,0,15,72*,137*,9
Cn1cnnc1Sc1nc2ccccc2nc1NS(=O)(=O)c1ccccc1,24,0,.,-6,6,6
COc1ccc(-c2cnc3c(c2)C(=O)N([C@@H](C)CO)C[C@H](C)[C@H](CN(C)Cc2ccccc2)O3)cc1,.,.,.,1,.,.
Cc1ccccc1NS(=O)(=O)c1ccc2c(c1)oc(=O)n2C,17,-2,49,-3,-9,-4
COc1ccc(CCNC(=O)c2coc3ccccc3c2=O)cc1OC,0,-2,1,-6,2,0
CCc1ccc(C(=O)Nc2cc(C)on2)o1,3,0,-62,51*,73,9
